Compounds without any hit were thinned out: in the full panel of roughly 79,000, 15% have a hit. Activity calls are given as the source filed them. Rule as the data show it: active = growth inhibition above about 70%; inactive = the rest.
Test: NCI Yeast Anticancer Drug Screen. Data for the rad50 strain (AID 155);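 also: 0% = growth of vehicle-only cultures of the same strain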
Conditions: S. cerevisiae rad50 strain growth inhibition; at 50.0 µM; active compounds read high
Outline: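 Compounds were tested on a yeast strain with an engineered DNA damage repair alteration; the reported value is growth inhibition normalised to vehicle treatment.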

| SMILES | growth inhibition |
| --- | --- |
| CCCCC#C[I+]c1ccccc1 | 90.5% (active) |
| CCOC(=O)C1C(c2cccc(OC)c2O)c2cc3c(cc2OC1(C)N1CCCC1)OCO3 (centres undefined) | 31.2% (inactive) |
| Nc1ncnc2nn(C3OC(CO)C(O)C3O)nc12 (centres undefined) | 29.1% (inactive) |
| Nc1nc(-c2ccc3c(c2)Sc2ccccc2O3)cs1 | 67.6% (inactive) |
| O=C1C=CC(Nc2cccc([N+](=O)[O-])c2)C1Nc1cccc([N+](=O)[O-])c1 (centres undefined) | 92.3% (active) |
| O=C(CC(=O)c1ccccc1)CC(=O)c1ccccc1 | 87.7% (active) |
| Fc1ccc(CSC(=S)Nc2ccc(Br)cc2)cc1 | 91.2% (active) |
| Cc1cc([N+](=O)[O-])c2nnnn2c1 | -1.75% (inactive) |
| CN(c1ccc(C(N)=O)cc1)c1c(O)c2ccccc2[nH]c1=O | -27.9% (inactive) |
| O=C(/C=C\c1cccc2ccccc12)c1ccccn1 | 98.2% (active) |
| COc1ccc2c(c1)CCc1c(CO)c(COC(=O)NC(C)C)n(C)c1-2 | 95.8% (active) |
| O=C1CC(O)CC(=O)C1=C(O)CCCCCCCCCCc1ccccc1 (centres undefined) | 66.4% (inactive) |
| CC1CCN(CCCOC(=O)c2ccccc2)CC1 | 58.9% (inactive) |
| Cc1ccc(S(=O)(=O)OC2COC3C(OS(=O)(=O)c4ccc(C)cc4)COC23)cc1 (centres undefined) | 19.6% (inactive) |
| Cc1nn(C(=S)S)c(C)c1N=Nc1cccc(F)c1 | 88.2% (active) |
| O=C1C(=Cc2ccccc2O)N=C(c2ccccc2)N1n1c(-c2ccccc2)nc2ccccc2c1=O | 58% (inactive) |
| O=C1/C(=C/c2ccccc2)CNC/C1=C\c1ccccc1 | 98.7% (active) |
| Cc1cc(Br)c(P(=O)(O)O)cc1[N+](=O)[O-] | 74.1% (active) |
| Oc1cc(Cc2ccccc2)c(Cc2ccccc2)cc1O | 89.2% (active) |
| O=S1(=O)CCN(c2ccccc2CC(c2c[nH]c3ccccc23)c2c[nH]c3ccccc23)CC1 | 88.5% (active) |

| SMILES | growth inhibition |
| --- | --- |
| CCCCCC(O)C(C)CO (centres undefined) | 12.8% (inactive) |
| Cc1cc(=O)c2cc(N=Cc3ccc([N+](=O)[O-])o3)ccc2o1 | 74.9% (active) |
| CN(C)C(=S)/N=c1\ssc(=S)n1Cc1ccco1 | 1.55% (inactive) |
| O=[N+]([O-])c1ccc2nc(Nc3ccccc3)c(Nc3ccccc3)nc2c1 | 74.1% (active) |
| CC(=O)NC(CCC(=O)O)C(=O)O.[NH-]C1CCCCC1[NH-].[Pt+2] (centres undefined) | 99.5% (active) |
| CC(=O)Oc1c2c(c(C)c3ccccc13)C(=O)c1cccnc1C2=O | 98.4% (active) |
| C=C1C(=O)OC2C(C)C3C=CC(=O)[C@@]3(C)C(OC(=O)/C(C)=C/C)C1[C@@H]2OC(C)=O (some centres undefined) | 80.2% (active) |
| O=C(O)/C=C/c1ccc2c(c1)CC1(Cc3ccccc3C1)C2 | 45.6% (inactive) |
| C(=C\c1ccc(-[n+]2nc(-c3ccccc3)nn2-c2ccccc2)cc1)/c1ccccc1 | 91.5% (active) |
| O=CC(O)C(O)C(O)C(O)C(=O)NCCCCCCCCCCCCNC(=O)C(O)C(O)C(O)C(O)C=O (centres undefined) | 16.4% (inactive) |
| CCCCCCCCCCN(CCCCCCCCCC)CC(O)c1cc(-c2ccccc2)nc2ccccc12 (centres undefined) | 36.2% (inactive) |
| CC1(C)C(=O)C(C(Cl)(Cl)Cl)=C(Cl)C(=O)C1(Cl)Cl | 52.5% (inactive) |
| Cc1cccc2c1CC1(C2)Cc2c(C)cccc2C1=O (centres undefined) | 36.9% (inactive) |
| Oc1c(Cl)cc(C(c2cc(Cl)c(O)c(Cl)c2)C(c2cc(Cl)c(O)c(Cl)c2)c2cc(Cl)c(O)c(Cl)c2)cc1Cl | 92.5% (active) |
| Cc1ccc(S(=O)(=O)NC(Cc2ccccc2)C(=O)CCl)cc1 (centres undefined) | 89.9% (active) |
| CCOC(=O)/C(C#N)=C/c1coc2cc(C)cc(C)c2c1=O | 70.4% (active) |
| CN(C)/N=C\C1CC=CCC1 (centres undefined) | 25.2% (inactive) |
| NCC(=O)N/N=C/c1ccc([N+](=O)[O-])o1 | 5.1% (inactive) |
| CCc1cc(CC)c(-c2ccco2)c(COC(=O)NC)c1 | 95.4% (active) |
